Assay results from PubChem BioAssay AID485288 (Southern Research Specialized Biocontainment Screening …, 2010).
Entries with a potency or affinity are not part of this list. The source made the active and inactive calls. The rule behind the calls is not given here.

Each compound was assayed against Large T antigen (Simian virus 40) (UniProt P03070) (assay: inhibition of TAg ATP hydrolysis – biochemical, ADP-Hunter detection, purified TAg, synthesized compounds, set 3, SAR follow-up (AID 485288)). Conditions: purified TAg ATPase, ADP-Hunter fluorescence; series mostly up to 100 µM.
Chain of Large T antigen (Simian virus 40) (P03070 whole entry, looked up): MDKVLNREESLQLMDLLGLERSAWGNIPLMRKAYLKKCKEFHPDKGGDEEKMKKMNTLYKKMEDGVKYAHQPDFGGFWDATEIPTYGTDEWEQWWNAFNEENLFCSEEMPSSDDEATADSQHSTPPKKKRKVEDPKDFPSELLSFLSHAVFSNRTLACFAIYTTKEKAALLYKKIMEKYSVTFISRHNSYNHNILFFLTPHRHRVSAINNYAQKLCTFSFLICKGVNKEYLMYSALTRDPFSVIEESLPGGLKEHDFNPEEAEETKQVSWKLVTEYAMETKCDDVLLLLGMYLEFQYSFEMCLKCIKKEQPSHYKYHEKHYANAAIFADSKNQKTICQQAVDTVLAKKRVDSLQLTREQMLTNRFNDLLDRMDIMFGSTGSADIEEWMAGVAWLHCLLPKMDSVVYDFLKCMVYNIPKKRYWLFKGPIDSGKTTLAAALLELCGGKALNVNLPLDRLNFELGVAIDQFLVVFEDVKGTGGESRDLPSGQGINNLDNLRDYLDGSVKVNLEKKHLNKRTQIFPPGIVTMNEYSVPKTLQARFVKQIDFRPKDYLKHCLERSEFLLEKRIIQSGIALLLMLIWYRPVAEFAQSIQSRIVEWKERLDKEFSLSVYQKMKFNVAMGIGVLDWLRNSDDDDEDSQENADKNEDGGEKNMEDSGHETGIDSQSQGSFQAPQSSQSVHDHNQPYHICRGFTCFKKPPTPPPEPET

outcome, inactive:
CC(=O)c1cc(C(C)(C)c2ccc(O)cc2)cc(C(C)=O)c1O
FC(F)(c1nnnn1-c1ccccc1)c1nnc2ccccn12
Oc1ccc(Cl)cc1Cc1cc(Cl)ccc1O
Cc1ccc(-n2nnnc2C(C)(C)N2CCCCC2)cc1
CC(C)(c1nnnn1-c1ccc(Cl)cc1)N1CCN(C(=O)c2ccco2)CC1
CC(C)(c1ccc(O)cc1)c1ccc(Cl)cc1
CC(C)(c1nnnn1-c1ccccc1)N1CCOCC1
Cc1ccccc1-n1nnnc1C(C)(C)N1CCCC1
Oc1ccccc1Cc1ccccc1O
